Only some compounds are listed: those with a hit (about 9.4% of all), similar ones and a draw of the others.
ELG1 repair inh: inhibitors of ELG1-dependent DNA repair in HEK293T cells; Potency, µM (top dose mostly 46.1 µM), without a hit: at the highest dose activity change, negative = inhibition, actives largely listed as inhibitors; 330,000 tested, 2.3% active; AID 504467; HEK293T ELG1-luciferase reporter, luminescence, 16 h; DNA damage induced by 5-fluorouridine; note: % is set by controls: 0 for no effect and ±100 for the full control effect; nearly all actives have a fitted effect of over 55% in size
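Quantitative HTS, concentration-response format. 2,000 cells/well co-treated with 5-fluorouridine and compound, 16 hr in 5% CO2 at 37 °C; ONE-Glo luminescence read after 30 min.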
NPC1 promoter act: NPC1 promoter activation | Huh7 NPC1 promoter luciferase reporter, 24 h | Potency, µM (doses to about 9.22 µM), without a hit: top-dose activation, most hits filed as activators | 320,000 tested, 2.4% active; note: % of control where 0% means no effect; nearly all actives have a fitted effect of over 60% in size
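Compounds in DMSO were transferred onto Huh7 NPC1-luciferase reporter cells pre-incubated 2 h; after 24 h at 37 °C, Amplite reagent was dispensed and luminescence recorded 10 min later.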
ELG1 genotox: inducers of genotoxicity in HEK293T ELG1-luciferase cells; 330,000 tested, 1.3% active; Potency, µM (doses to about 46 µM), for the others: at the highest dose activity change, positive = activation, actives largely listed as activators; HEK293T ELG1-luciferase reporter, luminescence, 16 h; AID 504466; note: % of control where 0% means no effect; nearly all actives have a fitted effect of over 60% in size
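DMSO vehicle served as control against compound-treated ELG1-luciferase HEK293T cells; exposure lasted 16 hr at 37 °C and 5% CO2, followed by ONE-Glo luminescence detection after 30 min.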
FLuc modulator: inhibits or activates purified firefly luciferase, miR-21 counter-screen | P08659 | purified FLuc, Km substrates, luminescence inhibition | Potency, µM (highest dose often 57.5 µM), inactives show at the top dose activity change, negative = inhibition, actives largely listed as inhibitors | 360,000 tested, 6.9% active | AID 588342;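 note: plate controls were vehicle for no effect and reference inhibitor for full effect; nearly all actives have a fitted effect of over 55% in size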
Target sequence (P08659 whole entry, looked up): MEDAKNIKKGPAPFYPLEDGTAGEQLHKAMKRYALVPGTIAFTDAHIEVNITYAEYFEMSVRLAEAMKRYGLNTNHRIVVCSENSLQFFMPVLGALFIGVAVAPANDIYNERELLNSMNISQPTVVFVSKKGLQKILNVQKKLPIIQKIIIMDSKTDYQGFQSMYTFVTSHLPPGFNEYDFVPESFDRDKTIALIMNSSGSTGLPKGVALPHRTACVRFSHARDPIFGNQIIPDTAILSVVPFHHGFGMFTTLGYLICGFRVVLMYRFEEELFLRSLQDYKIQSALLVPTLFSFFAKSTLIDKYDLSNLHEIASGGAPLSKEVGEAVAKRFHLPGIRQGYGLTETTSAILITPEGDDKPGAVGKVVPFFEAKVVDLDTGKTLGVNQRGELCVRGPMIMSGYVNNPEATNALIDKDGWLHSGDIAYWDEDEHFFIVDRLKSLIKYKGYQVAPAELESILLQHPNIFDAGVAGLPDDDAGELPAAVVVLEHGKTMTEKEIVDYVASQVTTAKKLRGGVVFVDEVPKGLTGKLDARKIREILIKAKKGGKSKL
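Biochemical qHTS of compounds, final roughly 60 µM downward over six points, against 10 nM purified firefly luciferase using Km concentrations of substrates (10 uM D-luciferin, 10 uM ATP) in Tris acetate pH 7.5 buffer; luminescence output.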
Rab9 prom act: activators of Rab9 promoter | Potency, µM (highest dose often 9.22 µM), inactives show top-dose activation, negative = inhibition, actives largely listed as activators | 320,000 tested, 2.8% active | Huh7 Rab9 promoter-luciferase reporter, luminescence, 24 h | AID 485297; note: % of control where 0% means no effect; nearly all actives have a fitted effect of over 60% in size
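Measured in stably transfected Huh7 cells bearing a Rab9 promoter–luciferase construct: 24 h compound treatment at 37 °C, followed by luminescence detection.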
SMN2 splice up: increases expression of the SMN2 splice variant; HEK293 SMN2-luciferase splicing reporter, luminescence, 30-36 h; Potency, µM (doses to about 46.1 µM), without a hit: at the highest dose activity change, positive = activation, actives largely listed as activators; 210,000 tested, 2.8% active; AID 1458; note: % of control where 0% means no effect; nearly all actives have a fitted effect of over 55% in size
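HEK293 cells carry an SMN2 minigene-luciferase reporter in which exon 7 inclusion puts luciferase in frame. Cells were seeded at 2000 cells/well, attached for 10-12 hours, then exposed to compounds for 30-36 hours at 37C before ONE-Glo luminescence.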
ELG1 Luc conf: confirmation of human ELG1-dependent DNA repair inhibitors | shares compounds with ELG1 repair inh | HEK293T ELG1-luciferase levels, luminescence; cells co-treated with 5-fluorouridine | Potency, µM (highest dose often 46.1 µM), for the others: top-dose activity change, negative = inhibition, most hits filed as inhibitors | 670 tested, 68% active; note: % is set by controls: 0 for no effect and ±100 for the full control effect; nearly all actives have a fitted effect of over 55% in size
ELG1 MMS Luc: MMS-stimulated human ELG1 repair inhibition, confirmed; shares compounds with ELG1 repair inh; HEK293T luciferase-tagged ELG1 level, MMS stimulated; Potency, µM (highest dose often 46.1 µM), inactives show at the top dose activity change, negative = inhibition, actives largely listed as inhibitors; 670 tested, 53% active; AID 624249; note: % is set by controls: 0 for no effect and ±100 for the full control effect; nearly all actives have a fitted effect of over 60% in size
ELG1 5-FU: confirmation of ELG1 repair inhibitors: viability with 5FU; shares compounds with ELG1 repair inh; cell viability with 5-FU, ELG1-dependent repair; Potency, µM (doses to about 46.1 µM), for the others: at the highest dose activity change, negative = viability loss, usual class: cytotoxic; 670 tested, under 10 active;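 note: ELG1-luc HEK293T cells cotreated with 5-fluorouridine at 10 µM final; viability measured 16 h after compound addition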
ELG1 MMS viab: confirmation of ELG1 repair inhibitors: viability with MMS | Cell viability with MMS, ELG1-dependent DNA repair | Potency, µM (titrated, usually from 46.1 µM), inactives show at the top dose activity change, negative = viability loss, actives largely listed as cytotoxic | shares compounds with ELG1 repair inh | 670 tested, 33% active;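 note: ELG1-luc HEK293T cells co-treated with 10 µM MMS; viability read 16 h after compound addition; % is set by controls: 0 for no effect and ±100 for the full control effect; nearly all actives have a fitted effect of over 60% in size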
ELG1 unstim viab: affects unstimulated cell viability, ELG1 hit counter-screen. shares compounds with ELG1 repair inh. cell viability counter-screen, unstimulated, luminescence. Potency, µM (doses to about 45.9 µM), for the others: at the highest dose activity change, negative = loss of viability, actives largely listed as cytotoxic. 900 tested, 8% active;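 note: compound exposure lasted 16 hours before reading; % is set by controls: 0 for no effect and ±100 for the full control effect; nearly all actives have a fitted effect of over 55% in size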
Starred values were filed as active, the others as inactive; ? = inconclusive; / = no result shown. Calls come from the whole dose curve; as a rule, active = well fitted curve in the direction sought with a large enough effect; inconclusive = small, poorly fitted or top-dose-only effect, or another doubt; inactive = no such curve, though single readings can be large; an effect the other way counts as inactive or inconclusive. Potency is the fitted concentration of half-maximal effect.

SMILES | ELG1 repair inh | NPC1 promoter act | ELG1 genotox | FLuc modulator | Rab9 prom act | SMN2 splice up | ELG1 Luc conf | ELG1 MMS Luc | ELG1 5-FU | ELG1 MMS viab | ELG1 unstim viab
CCC(O)c1cc2c(cc1NC(=O)c1ccc(C)cc1)OCCO2 (centres undefined) | 19% | 17% | 10% | ? | 2% | -4% | / | / | / | / | /
[N-]=[N+]=Nc1nc2c(N)ncnc2n1C1OC(CO)C(O)C1O (centres undefined) | / | / | / | / | / | -44% | 3.5µM* | 4µM* | ? | ? | 7.9µM*
COc1cc2cnc(-c3ccccc3)c(C(=O)c3ccc(OCc4ccccc4)cc3)c2cc1OC | 2.6µM* | / | 1% | / | / | / | 10µM* | 13µM* | ? | 11µM* | 0%
CC(=O)Nc1cccc(NC(=O)Cc2csc(COc3cccc(C)c3)n2)c1 | / | / | / | -12% | / | / | / | / | / | / | /
COc1ccc(COCC(O)CN2CCC(CN3C(=O)c4cccc5cccc(c45)C3=O)CC2)cc1OC (centres undefined) | ? | -1% | -4% | 2% | -5% | -37% | / | / | / | / | /
CC(=O)Nc1ccc(O)c(-c2nc3ccccc3s2)c1 | 0% | 20% | ? | ? | ? | 30% | / | / | / | / | /
CCn1cc2nc(SCc3ccccc3F)n(Cc3ccc(C)cc3)c(=O)c2n1 | / | / | / | -11% | / | / | / | / | / | / | /
O=[N+]([O-])c1ccc(/C=N/Nc2nc(N3CCCCC3)nc(N3CCCCC3)n2)cc1 | -28% | -9% | -3% | -5% | -13% | / | / | / | / | / | /
CC1CCc2nc(N)c(C#N)c(-c3cccnc3)c2C1 (centres undefined) | 1.2µM* | 9% | -13% | -1% | -2% | -9% | 1.6µM* | 14µM* | 3% | 22µM* | -2%
COc1ccc(-c2ccc(C(=O)O)c(=O)[nH]2)cc1 | 7% | 1% | 7% | -3% | 24% | ? | / | / | / | / | /
COc1ccc(NC(=O)CN2CCN(C3c4ccccc4-c4ccccc43)CC2)c(OC)c1 | 3.7µM* | -2% | -10% | 0% | -10% | -29% | 4µM* | 8.9µM* | ? | ? | -12%
Cc1ccc(-c2nnc(N3CCCCC3)c3ccccc23)cc1 | -30% | -3% | -2% | ? | -2% | / | / | / | / | / | /
O=C(COc1ccc2ccc(=O)oc2c1)N1CCN(C(=O)C2COc3ccccc3O2)CC1 (centres undefined) | 1.5µM* | -3% | -8% | -5% | -4% | / | 2.8µM* | 14% | ? | 0% | -1%
O=c1[nH]c2ccc(NCc3ccc(-c4ccccc4F)o3)cc2[nH]1 | / | / | / | -1% | / | / | / | / | / | / | /
